# Data: PubChem BioAssay (NCATS)
# Several values for one entry are separate records, joined by “and”; a condition that tells them apart may be missing. Equal values may be shown once. Inconclusive results are not listed. Where a call stands in place of a potency, no number is given. Where a structure was tested more than once in an assay, its records may differ in their call. Activity calls are given as the source filed them. Unless noted, calls follow the shape of the dose curve; as a rule, active = well fitted curve in the direction sought with a large enough effect; inconclusive = small, poorly fitted or top-dose-only effect, or another doubt; inactive = no such curve, though single readings can be large; an effect the other way counts as inactive or inconclusive.
# Tests used:
# Papain (Carica papaya) = Papain (Carica papaya) (UniProt P00784); test: Primary qHTS assay for inhibitors of the protease papain (AID 1645873); conditions: papain Z-FR-AMC cleavage, AMC fluorescence; series mostly up to 49.8 µM;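 also: papain turnover of Z-FR-AMC read as the AMC fluorescence gain over 10 min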; also: potency is read from the fitted curve at half-maximal effect
# [1] = Primary qHTS for inhibitors of nuclear receptor binding SET domain protein 2 (NSD2) in an isogenic RCH-ACV NSD2 p.E1099K mutant (9B) (AID 1645876); conditions: RCH-ACV NSD2 E1099K (9B) viability, CellTiter-Glo, 72 h; series mostly up to 44.9 µM; also: nearly all actives have a fitted effect of over 70% in size; also: potency is read from the fitted curve at half-maximal effect
# [2] = Primary qHTS for inhibitors of nuclear receptor binding SET domain protein 2 (NSD2) in an RCH-ACV wild type WT cells (2C) (AID 1645877); conditions: RCH-ACV (leukaemia line) NSD2 WT (2C) viability, CellTiter-Glo, 72 h; series mostly up to 44.9 µM; also: nearly all actives have a fitted effect of over 70% in size; also: potency is read from the fitted curve at half-maximal effect
# [3] = target: Catechol O-methyltransferase (Homo sapiens) (UniProt P21964); test: Confirmatory Screen for Target Class Profiling of Small Molecule Inhibitors of Methyltransferases (AID 1745852; calls by dose curve; also: potency is read from the fitted curve at half-maximal effect); conditions: MTase-Glo luminescence, SAH detection, recombinant enzyme, stronger effect = lower value; measured here: COMT max response unless noted
# [4] = target: Guanidinoacetate N-methyltransferase (Homo sapiens) (UniProt Q14353); test: as above; conditions: MTase-Glo luminescence, SAH detection, recombinant enzyme; activity change, negative = inhibition: at 57.3 µM (top of the series)
# [5] = target: Nicotinamide N-methyltransferase (Homo sapiens) (UniProt P40261); test: as above; conditions: MTase-Glo luminescence, SAH detection, recombinant enzyme, stronger effect = lower value; measured here: NNMT max response unless noted
# [6] = target: Phenylethanolamine N-methyltransferase (Homo sapiens) (UniProt P11086); test: as above; conditions: MTase-Glo luminescence, SAH detection, recombinant enzyme, stronger effect = lower value; measured here: PNMT max response unless noted
# [7] = NCATS anti-infectives library activity on HEK293 viability as a counter-qHTS vs the C. elegans viability qHTS (AID 1745854); conditions: HEK293 viability counter-screen; series mostly up to 41.8 µM;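 also: HEK293 cells exposed to compounds for 24 hr before the viability read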
# Method in brief: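 HEK293 cells (1,500/well) exposed 24 hr at 37C to 1:5 titrations, up to 41.7 uM final; counter-screen to a C. elegans viability qHTS. Viability by CellTiter-Glo luminescence after 10 min at room temperature; digitonin as control.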
# [8] = target: N-terminal Xaa-Pro-Lys N-methyltransferase 1 (Homo sapiens) (UniProt Q9BV86); test: Confirmatory qHTS for Inhibitors of N-terminal methyltransferase 1 (NTMT1): MTaseGlo Assay (AID 1645874); conditions: NTMT1 enzyme, MTase-Glo SAH luminescence; series mostly up to 51.5 µM; also: nearly all actives have a fitted effect of over 65% in size; also: potency is read from the fitted curve at half-maximal effect;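 as to activity change, negative = inhibition: luminescence from SAH made as NTMT1 methylates SPKRIA peptide using SAM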
# Method in brief: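 Luminescent MTase-Glo read-out of SAH. 125 nM NTMT1, 100 uM SAM, 1 uM SPKRIA substrate, 30 min RT reaction after 15 min compound preincubation. Normalized to no-enzyme and DMSO controls; Hill fit.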
# [9] = target: Rap guanine nucleotide exchange factor 3 (Homo sapiens) (UniProt O95398); test: Confirmatory qHTS for antagonist of cAMP-regulated guanine nucleotide exchange factor 3 (EPAC1) (AID 1645880); conditions: EPAC1 Rap1B-BODIPY-GDP exchange, fluorescence; series mostly up to 115 µM; also: nearly all actives have a fitted effect of over 55% in size; also: potency is read from the fitted curve at half-maximal effect
# Method in brief: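 Nucleotide exchange uses 100 nM EPAC1, 250 nM RAP1B-BODIPY-GDP and 50 uM GDP, with compounds in a concentration-titration series. After 5 min at room temperature, fluorescence (480 nm ex/540 nm em) is read every 5 min for 30 min. Data are normalized to control ATA and DMSO.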
# [10] = target: Rap guanine nucleotide exchange factor 3 (Homo sapiens) (UniProt O95398); test: Confirmatory qHTS for agonist of cAMP-regulated guanine nucleotide exchange factor 3 (EPAC1) (AID 1645881); conditions: EPAC1 Rap1B BODIPY-GDP exchange fluorescence; series mostly up to 154 µM;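 also: EPAC1 catalysed release of BODIPY-GDP from Rap1B seen as fluorescence loss; nearly all actives have a fitted effect of over 75% in size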
# [11] = target: Rap guanine nucleotide exchange factor 4 (Homo sapiens) (UniProt Q8WZA2); test: Confirmatory qHTS for agonist of cAMP-regulated guanine nucleotide exchange factor 4 (EPAC2) (AID 1645884); conditions: EPAC2 GEF activity, Rap1B-BODIPY-GDP fluorescence; series mostly up to 154 µM;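 also: nucleotide exchange releases bodipy-GDP from Rap1 and this lowers its fluorescence; nearly all actives have a fitted effect of over 65% in size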
# [12] = target: Rap guanine nucleotide exchange factor 4 (Homo sapiens) (UniProt Q8WZA2); test: Confirmatory qHTS for antagonist of cAMP-regulated guanine nucleotide exchange factor 4 (EPAC2) (AID 1645885); conditions: EPAC2 Rap1B-BODIPY-GDP exchange fluorescence, biochemical; series mostly up to 114 µM; also: nearly all actives have a fitted effect of over 25% in size; also: potency is read from the fitted curve at half-maximal effect
# [13] = NCATS anti-infectives library activity on the primary C. elegans qHTS viability assay (AID 1745855; calls by dose curve); conditions: C. elegans worm area imaging, day 7; series mostly up to 41.8 µM
# Method in brief: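 Viability read-out is GFP fluorescence of PE254-GFP-FLuc C. elegans, measured by laser cytometry (488 nm) at day 0, 3 and 7. Ten L1 worms per well were incubated 7 days at 21 °C with compounds and bacterial capsules in S medium.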
# [14] = target: Rap guanine nucleotide exchange factor 3 (Homo sapiens) (UniProt O95398); test: Counterscreen qHTS for antagonist of cAMP-regulated guanine nucleotide exchange factor 3 (EPAC1) (AID 1645888); conditions: Rap1B-BODIPY-GDP nucleotide exchange, fluorescence; series mostly up to 154 µM;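 also: fluorescence loss as bound BODIPY-GDP is released from Rap1B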
# Method in brief: (§1)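 Rap1B–BODIPY-GDP (250 nM) with 50 uM GDP; compounds pin-transferred to 9.74 nM–152 uM final (activator) or from 7.32 nM upwards (inhibitor). Fluorescence Ex/Em 480/540 nm read at 5 and 30 min, then after adding cAMP or buffer, at room temperature.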
# [15] = target: Rap guanine nucleotide exchange factor 3 (Homo sapiens) (UniProt O95398); test: Counterscreen qHTS for agonist of cAMP-regulated guanine nucleotide exchange factor 3 (EPAC1) (AID 1645889); conditions: EPAC1 Rap1B-BODIPY-GDP exchange, fluorescence; series mostly up to 154 µM; also: nearly all actives have a fitted effect of over 40% in size
# Method in brief: as §1
# Sequence of Nicotinamide N-methyltransferase (Homo sapiens) (P40261 whole entry, looked up): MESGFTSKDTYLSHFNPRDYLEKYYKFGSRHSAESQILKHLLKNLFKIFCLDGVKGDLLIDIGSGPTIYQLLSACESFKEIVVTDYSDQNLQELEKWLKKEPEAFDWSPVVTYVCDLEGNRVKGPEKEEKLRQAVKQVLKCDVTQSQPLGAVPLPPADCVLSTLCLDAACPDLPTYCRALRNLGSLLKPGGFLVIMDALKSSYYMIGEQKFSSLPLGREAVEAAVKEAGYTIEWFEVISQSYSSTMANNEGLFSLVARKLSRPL
# Sequence of Catechol O-methyltransferase (Homo sapiens) (P21964 whole entry, looked up): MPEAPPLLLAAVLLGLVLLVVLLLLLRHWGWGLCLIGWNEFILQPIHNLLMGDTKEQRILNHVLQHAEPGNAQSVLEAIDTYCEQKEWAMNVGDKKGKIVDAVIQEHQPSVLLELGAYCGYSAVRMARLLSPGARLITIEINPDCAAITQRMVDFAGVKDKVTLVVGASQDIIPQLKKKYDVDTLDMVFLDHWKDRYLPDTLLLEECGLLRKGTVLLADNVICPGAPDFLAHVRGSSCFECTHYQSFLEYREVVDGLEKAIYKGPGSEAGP
# Sequence of Papain (Carica papaya) (P00784 whole entry, looked up, the tested form may be a part): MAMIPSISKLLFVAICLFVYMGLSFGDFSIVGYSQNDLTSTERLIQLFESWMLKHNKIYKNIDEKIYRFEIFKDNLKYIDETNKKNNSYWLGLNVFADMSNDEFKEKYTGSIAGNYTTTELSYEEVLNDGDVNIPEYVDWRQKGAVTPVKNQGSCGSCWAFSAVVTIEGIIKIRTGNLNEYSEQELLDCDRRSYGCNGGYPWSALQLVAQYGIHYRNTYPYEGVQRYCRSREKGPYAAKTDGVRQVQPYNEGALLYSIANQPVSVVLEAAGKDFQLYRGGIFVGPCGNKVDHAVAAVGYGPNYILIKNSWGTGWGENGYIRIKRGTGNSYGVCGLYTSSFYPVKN
# Sequence of Rap guanine nucleotide exchange factor 4 (Homo sapiens) (Q8WZA2 whole entry, looked up): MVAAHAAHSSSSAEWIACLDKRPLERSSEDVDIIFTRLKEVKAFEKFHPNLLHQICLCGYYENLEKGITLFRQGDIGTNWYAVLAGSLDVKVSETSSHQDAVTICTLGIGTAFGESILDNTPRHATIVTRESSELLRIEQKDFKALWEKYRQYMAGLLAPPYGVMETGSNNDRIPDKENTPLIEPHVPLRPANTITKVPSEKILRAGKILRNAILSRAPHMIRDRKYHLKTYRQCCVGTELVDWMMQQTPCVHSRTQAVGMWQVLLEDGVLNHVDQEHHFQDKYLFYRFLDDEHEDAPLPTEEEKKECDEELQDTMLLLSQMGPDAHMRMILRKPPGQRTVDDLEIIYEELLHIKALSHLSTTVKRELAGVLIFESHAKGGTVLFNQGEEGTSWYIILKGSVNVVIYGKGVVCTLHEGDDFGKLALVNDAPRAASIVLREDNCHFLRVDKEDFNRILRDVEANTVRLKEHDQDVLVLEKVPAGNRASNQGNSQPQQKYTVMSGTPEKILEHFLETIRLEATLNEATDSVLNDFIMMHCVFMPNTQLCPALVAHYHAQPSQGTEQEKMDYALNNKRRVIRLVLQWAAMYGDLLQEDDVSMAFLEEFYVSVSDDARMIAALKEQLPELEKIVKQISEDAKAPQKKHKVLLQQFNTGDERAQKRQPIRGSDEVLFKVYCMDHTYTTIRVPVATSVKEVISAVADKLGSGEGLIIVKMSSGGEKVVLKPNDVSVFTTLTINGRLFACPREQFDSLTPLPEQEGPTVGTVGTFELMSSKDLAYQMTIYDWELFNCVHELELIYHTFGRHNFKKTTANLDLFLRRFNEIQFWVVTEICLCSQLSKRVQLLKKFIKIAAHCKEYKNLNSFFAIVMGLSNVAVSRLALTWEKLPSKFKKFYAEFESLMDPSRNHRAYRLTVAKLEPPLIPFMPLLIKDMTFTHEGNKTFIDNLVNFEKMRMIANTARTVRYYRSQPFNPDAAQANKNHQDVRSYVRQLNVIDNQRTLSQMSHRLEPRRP
# Sequence of Phenylethanolamine N-methyltransferase (Homo sapiens) (P11086 whole entry, looked up): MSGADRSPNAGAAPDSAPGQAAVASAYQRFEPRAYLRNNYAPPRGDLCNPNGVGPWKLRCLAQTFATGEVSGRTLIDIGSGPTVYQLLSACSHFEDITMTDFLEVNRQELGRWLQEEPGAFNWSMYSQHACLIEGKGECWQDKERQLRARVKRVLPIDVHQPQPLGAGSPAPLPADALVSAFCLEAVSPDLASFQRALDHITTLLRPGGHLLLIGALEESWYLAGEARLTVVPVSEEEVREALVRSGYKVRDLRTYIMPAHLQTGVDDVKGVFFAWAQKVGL
# Sequence of Rap guanine nucleotide exchange factor 3 (Homo sapiens) (O95398 whole entry, looked up): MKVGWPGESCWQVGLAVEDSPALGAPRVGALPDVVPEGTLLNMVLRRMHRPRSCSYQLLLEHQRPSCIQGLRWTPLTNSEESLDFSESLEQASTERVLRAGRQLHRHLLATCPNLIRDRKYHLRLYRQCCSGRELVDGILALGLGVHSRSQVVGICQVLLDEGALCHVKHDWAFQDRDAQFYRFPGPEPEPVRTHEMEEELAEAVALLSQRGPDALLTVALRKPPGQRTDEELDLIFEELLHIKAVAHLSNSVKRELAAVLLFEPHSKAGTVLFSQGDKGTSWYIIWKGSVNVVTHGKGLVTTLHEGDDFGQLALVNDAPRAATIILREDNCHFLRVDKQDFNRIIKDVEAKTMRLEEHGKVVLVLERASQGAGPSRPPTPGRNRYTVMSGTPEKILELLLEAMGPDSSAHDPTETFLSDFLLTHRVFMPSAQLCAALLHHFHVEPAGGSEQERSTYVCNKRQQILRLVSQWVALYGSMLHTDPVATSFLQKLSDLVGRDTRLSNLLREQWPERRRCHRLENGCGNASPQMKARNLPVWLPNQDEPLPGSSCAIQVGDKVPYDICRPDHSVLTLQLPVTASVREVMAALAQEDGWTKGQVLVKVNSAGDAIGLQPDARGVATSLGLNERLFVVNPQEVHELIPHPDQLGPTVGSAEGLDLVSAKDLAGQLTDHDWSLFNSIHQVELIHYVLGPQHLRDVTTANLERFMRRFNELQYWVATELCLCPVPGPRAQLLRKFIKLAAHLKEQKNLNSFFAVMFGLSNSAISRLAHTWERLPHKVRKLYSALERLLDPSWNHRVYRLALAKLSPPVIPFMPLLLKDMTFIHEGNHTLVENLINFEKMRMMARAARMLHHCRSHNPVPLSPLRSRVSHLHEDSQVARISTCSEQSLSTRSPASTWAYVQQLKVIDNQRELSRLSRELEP
# Sequence of N-terminal Xaa-Pro-Lys N-methyltransferase 1 (Homo sapiens) (Q9BV86 whole entry, looked up): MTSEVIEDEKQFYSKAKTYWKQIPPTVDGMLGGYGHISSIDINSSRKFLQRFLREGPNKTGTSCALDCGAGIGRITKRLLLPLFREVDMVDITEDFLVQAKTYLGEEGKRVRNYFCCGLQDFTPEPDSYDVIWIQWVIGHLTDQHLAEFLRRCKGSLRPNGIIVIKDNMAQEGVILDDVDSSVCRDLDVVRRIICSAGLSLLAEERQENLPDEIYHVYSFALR
structure (smiles),measurement,setting,value
O=C1c2c(O)cc(O)cc2OC(c2ccc(O)c(O)c2)C1O (stereo not drawn),Potency,Papain (Carica papaya),inactive
c1cnc2cc3c(cc2n1)C1CNCC3C1,Potency,Papain (Carica papaya),inactive
same,Potency,[1],inactive
same,Potency,[2],inactive
Clc1ccc2c(N3CCN(CCCN4CCN(c5ccnc6cc(Cl)ccc56)CC4)CC3)ccnc2c1,Potency,Papain (Carica papaya),inactive
same,Potency,[1],inactive
same,Potency,[2],inactive
C[C@H](Cc1ccc(O)c(O)c1)[C@@H](C)Cc1ccc(O)c(O)c1,Potency,Papain (Carica papaya),inactive
same,Potency,[1],13.2 µM (active) and 7.31 µM (active)
same,Potency,[2],11.8 µM (active) and 7.31 µM (active)
same,activity,[3],10.2%
same,Potency,[4],30.6 µM (active)
same,activity,[5],-37.4%
same,activity,[6],-61.1%
NC(=NCc1ccccc1)NC(=O)c1nc(Cl)c(N)nc1N,Potency,Papain (Carica papaya),31.6 µM (active)
same,Potency,[1],13.2 µM (active)
same,Potency,[2],13.2 µM (active)
CC1(C)NC(=O)N(c2ccc([N+](=O)[O-])c(C(F)(F)F)c2)C1=O,Potency,Papain (Carica papaya),inactive
same,Potency,[1],inactive
same,Potency,[2],inactive
Nc1nc(OCc2ccccc2)c2[nH]cnc2n1,Potency,Papain (Carica papaya),inactive
COc1ccccc1N1CCN(CCN(C(=O)C2CCCCC2)c2ccccn2)CC1,Potency,Papain (Carica papaya),inactive
same,Potency,[1],inactive
same,Potency,[2],inactive
Cc1cc(Cl)ccc1OCCCC(=O)NO,Potency,Papain (Carica papaya),inactive
same,Potency,[1],1.48 µM (active)
same,Potency,[2],1.66 µM (active)
same,outcome,[7],inactive
CNC[C@H](O)c1ccc(O)c(O)c1,Potency,Papain (Carica papaya),inactive
same,Potency,[1],inactive
same,Potency,[2],inactive
C[C@@H](c1ncncc1F)[C@](O)(Cn1cncn1)c1ccc(F)cc1F,Potency,Papain (Carica papaya),inactive
CC(=O)NC[C@H]1CN(c2ccc(N3CCOCC3)c(F)c2)C(=O)O1,Potency,Papain (Carica papaya),inactive
same,Potency,[1],inactive
same,Potency,[2],inactive
same,outcome,[7],inactive
O=C1c2ccccc2-c2n[nH]c3cccc1c23,Potency,Papain (Carica papaya),inactive
same,Potency,[1],11.8 µM (active) and 14.6 µM (active)
same,Potency,[2],13.2 µM (active) and 14.6 µM (active)
CCN(CC)C(=S)SSC(=S)N(CC)CC,Potency,Papain (Carica papaya),inactive
same,Potency,[1],351 nM (active) and 2.66 µM (active) and 2.63 µM (active)
same,Potency,[2],394 nM (active) and 4.22 µM (active) and 2.95 µM (active)
same,activity,[3],-3.32%
same,"activity change, negative = inhibition",[4],4.64%
same,activity,[5],-10.3%
same,activity,[6],-2.02%
C[C@@H](N)C1CCC(C(=O)Nc2ccncc2)CC1 (stereo partly drawn),Potency,Papain (Carica papaya),inactive
same,Potency,[1],inactive
same,Potency,[2],inactive
O=Nc1c(-c2c(O)[nH]c3cc(Br)ccc23)[nH]c2ccccc12,Potency,Papain (Carica papaya),inactive
same,Potency,[1],1.32 µM (active)
same,Potency,[2],1.32 µM (active)
NNc1nncc2ccccc12,Potency,Papain (Carica papaya),inactive
same,Potency,[1],inactive
same,Potency,[2],inactive
O=C(c1ccccc1)c1ccc2n1CCC2C(=O)O (stereo not drawn),Potency,Papain (Carica papaya),inactive
same,Potency,[1],inactive
same,Potency,[2],inactive
O=C(CCc1ccc(O)cc1)c1c(O)cc(O)cc1O,Potency,Papain (Carica papaya),inactive
same,Potency,[1],inactive
CC1(C)C(=O)N(CCN2CCC(C(=O)c3ccc(F)cc3)CC2)c2ccccc21,Potency,Papain (Carica papaya),inactive
CCCCCCCCOc1ccccc1C(=O)Nc1ccc(C(=O)OCC[N+](C)(CC)CC)cc1,Potency,[8],47.8 µM (active)
CC(=O)N1CCN(c2ccc(OC[C@H]3CO[C@](Cn4ccnc4)(c4ccc(Cl)cc4Cl)O3)cc2)CC1,Potency,Papain (Carica papaya),inactive
same,Potency,[9],inactive
same,outcome,[10],inactive
same,outcome,[11],inactive
same,Potency,[12],49.4 µM (active)
CN(C)C(=O)[C@H](O)[C@H](Cc1ccccc1)NC(=O)c1cc2cc(Cl)ccc2[nH]1,Potency,Papain (Carica papaya),inactive
COc1ccc2cc([C@H](C)C(=O)O)ccc2c1,Potency,Papain (Carica papaya),inactive
same,outcome,[7],inactive
same,Potency,[13],inactive
CN(C)CCCC1(c2ccc(F)cc2)OCc2cc(C#N)ccc21 (stereo not drawn),Potency,Papain (Carica papaya),inactive
NCCCCNCCCN,Potency,Papain (Carica papaya),inactive
same,Potency,[2],6.61 µM (active)
CCOC(=O)C(C)Oc1cccc2c(=O)n(CC(=O)Nc3ccc4c(c3)OCCO4)ccc12 (stereo not drawn),Potency,Papain (Carica papaya),inactive
same,Potency,[1],inactive
same,Potency,[2],inactive
CC(C)c1ccc2c(c1)c(SC(C)(C)C)c(CC(C)(C)C(=O)O)n2Cc1ccc(Cl)cc1,Potency,Papain (Carica papaya),inactive
same,Potency,[1],inactive
same,Potency,[2],inactive
same,Potency,[9],inactive and 30.1 µM (active) and 35.2 µM (active)
same,outcome,[10],inactive
same,outcome,[11],inactive
same,Potency,[12],inactive and 19 µM (active) and 27.8 µM (active)
same,outcome,[14],inactive
same,outcome,[15],inactive
same,activity,[3],-0.145%
same,Potency,[4],30.6 µM (active)
same,activity,[5],-41.8%
same,activity,[6],-5.81%
O=C(O)c1cccc(-c2noc(-c3ccccc3F)n2)c1,Potency,[8],inactive
same,Potency,[1],inactive
same,Potency,[2],inactive
